Data on 61 compounds can be found in PubChem BioAssay AID1421 (Emory University Molecular Libraries Screening Center, 2008).

SMILES strings stand for the structures. About 140 (11%) of roughly 1,300 compounds were called active. Only a sample is shown. Entries with a potency or affinity are not part of this list. Unmarked numbers belong to inactive results. How the calls were made is not given here.

Sequence of Prostaglandin E2 receptor EP2 subtype (Homo sapiens) (P43116 whole entry, looked up): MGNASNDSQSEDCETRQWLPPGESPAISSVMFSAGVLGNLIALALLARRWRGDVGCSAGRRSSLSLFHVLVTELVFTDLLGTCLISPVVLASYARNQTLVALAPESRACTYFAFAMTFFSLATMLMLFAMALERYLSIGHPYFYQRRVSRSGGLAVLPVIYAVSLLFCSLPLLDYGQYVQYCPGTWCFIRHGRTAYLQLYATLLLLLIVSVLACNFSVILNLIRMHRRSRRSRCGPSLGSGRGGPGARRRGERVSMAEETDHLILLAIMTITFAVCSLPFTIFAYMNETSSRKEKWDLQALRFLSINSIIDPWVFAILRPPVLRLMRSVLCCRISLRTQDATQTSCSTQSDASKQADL

The test has as its target Prostaglandin E2 receptor EP2 subtype (Homo sapiens) (UniProt P43116). Description: EP2 receptor modulators, dose response, cell-based, human EP2, PGE2 EC50 shift (AID 1421). The settings on record: EP2-expressing cells, PGE2 EC50 shift by compound; at 20 µM.
In the case of `Cc1cccc(C)c1OCc1nnc(SCC(=O)Nc2nccs2)n1-c1ccccc1`, the PGE2 EC50 with compound is 570 pM.

With `CC(=O)c1ccc2c(c1)c1ccccc1n2CC(C)C`, the PGE2 EC50 with compound was 190 pM.

With `Cc1cc([N+](=O)[O-])c(C)c(Br)c1C`, the PGE2 EC50 with compound is 910 pM.

As for `O=C(O)c1nc2nc(Cl)c(Cl)nc2[nH]1`, the PGE2 EC50 with compound is 870 pM.

As for `O=C(CNCC1CCCCC1)Nc1ccccc1N1CCCCC1`, the PGE2 EC50 with compound was 570 pM.

Turning to `O=C(Nc1ccccc1N1CCCCC1)c1cccc([N+](=O)[O-])c1`, the PGE2 EC50 with compound was 300 pM.

Regarding `O=C(Nc1ccccc1N1CCCCC1)c1ccc(F)cc1`, the PGE2 EC50 with compound is 410 pM.

For the compound `O=C(Nc1ccccc1N1CCCC1)c1cc2ccccc2o1`, the PGE2 EC50 with compound is 190 pM.

Turning to `O=C(Nc1ccccc1N1CCCCC1)c1ccc2nccnc2c1`, the PGE2 EC50 with compound was 80 pM.

Turning to `CC1CCN(c2ccccc2NC(=O)c2ccc(F)cc2)CC1`, the PGE2 EC50 with compound is 300 pM.

Regarding `O=C(Nc1ccccc1Oc1ccccc1)c1cnccn1`, the PGE2 EC50 with compound is 750 pM.

In the case of `O=C(Nc1ccccc1N1CCCCC1)c1cccc(F)c1`, the PGE2 EC50 with compound was 330 pM.

Regarding `CCOC(=O)c1c(N)sc(-c2ccccc2)c1C`, the PGE2 EC50 with compound was 800 pM.

Consider `O=C(CO/N=C/c1ccccc1)N1c2ccccc2Oc2ccccc21`, for which the PGE2 EC50 with compound was 590 pM.

On to `CC1CCN(c2nc3c(c(=O)[nH]c(=O)n3C)n2CC(C)CSc2nnnn2-c2ccccc2)CC1` (stereo unspecified), for which the PGE2 EC50 with compound is 730 pM.

For the compound `COC(=O)c1cc2occc2n1Cc1cccc(C)c1`, the PGE2 EC50 with compound is 360 pM.

With `CCc1nc2c(cnn2-c2ccc(Cl)cc2)c(=O)n1-c1ccc(OC)cc1`, the PGE2 EC50 with compound was 1120 pM.

Turning to `COc1ccc(Cl)cc1-n1c(C)ccc1C`, the PGE2 EC50 with compound is 330 pM.

On to `CCCCc1nc(SCCOC)c2c(=O)n(C)c(=O)n(C)c2n1`, for which the PGE2 EC50 with compound was 460 pM.

Take `CCC(=O)Oc1ccc(C(CC)C(CC)c2ccc(OC(=O)CC)cc2)cc1` (stereo unspecified): the PGE2 EC50 with compound was 530 pM.

As for `O=c1c2ccccc2c(=O)n(Cc2ccccc2)n1Cc1ccccc1`, the PGE2 EC50 with compound is 80 pM.

As to `CC(=O)Oc1ccc2ccccc2c1C(NC(=O)Cc1ccccc1)c1ccccc1` (stereo unspecified), the PGE2 EC50 with compound is 320 pM.

Take `COc1ccc(CSC2=C(C#N)C(=O)NC3(CCCCC3)S2)cc1`: the PGE2 EC50 with compound was 760 pM.

For the compound `O=C(Nc1ccccc1N1CCCCC1)c1ccc(Cl)c([N+](=O)[O-])c1`, the PGE2 EC50 with compound was 550 pM.

With `COc1ccc(C(=O)Nc2ccccc2N2CCCCC2)cc1[N+](=O)[O-]`, the PGE2 EC50 with compound was 440 pM.

Regarding `Cc1cccc(-n2c(CCc3ccccc3)nnc2SCC(=O)c2ccccc2)c1`, the PGE2 EC50 with compound is 190 pM.

With `COc1ccccc1C(CC(=O)c1ccccc1)CC(=O)c1ccccc1`, the PGE2 EC50 with compound was 610 pM.

Regarding `O=c1[nH]c(=S)c2c(n1-c1ccccc1)CCC2`, the PGE2 EC50 with compound was 1620 pM.

Regarding `Cc1cccc(/C=N/Nc2cc(N3CCOCC3)nc(N3CCOCC3)n2)c1`, the PGE2 EC50 with compound is 590 pM.

`CCSc1nnc(-c2ccc(Cl)cc2)c2ccccc12`: the PGE2 EC50 with compound is 2310 pM.

Consider `COc1ccc2c(-c3ccccc3)cc(N3CCOCC3)nc2c1`, for which the PGE2 EC50 with compound was 430 pM.

Take `COc1ccc(C2=Nn3c(nnc3C3CCCCC3)SC2)cc1OC`: the PGE2 EC50 with compound is 480 pM.

As to `CCOC(=O)C1=C(CC)OC(N)=C(C#N)C1c1ccsc1` (stereo unspecified), the PGE2 EC50 with compound was 520 pM.

For the compound `CCn1c2ccc(Cl)cc2c2nc3ccccc3nc21`, the PGE2 EC50 with compound is 400 pM.

In the case of `O=c1c2ccccc2nc(/C=C/c2ccccc2)n1CCc1ccccc1`, the PGE2 EC50 with compound is 100 pM.

As to `C=CCOc1c(Br)cc(/C=N/n2c(CC)n[nH]c2=S)cc1Br`, the PGE2 EC50 with compound is 130 pM.

Turning to `CC(C)c1nc(N2CCN(C(=O)c3ccccc3)CC2)c(C#N)c2c1COC(C)(C)C2`, the PGE2 EC50 with compound was 350 pM.

As for `Cc1nc2ccccn2c1C(=O)CSc1ccc(Cl)cc1Cl`, the PGE2 EC50 with compound was 5690 pM.

Turning to `Cc1cc(C(=O)NCC(c2ccco2)N(C)C)no1` (stereo unspecified), the PGE2 EC50 with compound was 800 pM.

Consider `O=S(Cc1cc(Sc2ccccc2)nc(-c2ccccc2)n1)c1ccccc1` (stereo unspecified), for which the PGE2 EC50 with compound was 320 pM.

As to `CCOC(=O)CNC(=O)c1ccc2c(c1)OCCO2`, the PGE2 EC50 with compound is 460 pM.

For `CCOC(=O)c1c(-c2ccc(C)cc2)csc1NC(=O)c1ccc(N2C(=O)CCC2=O)cc1`, the PGE2 EC50 with compound was 290 pM.

With `CCOC(=O)c1oc2ccccc2c1NC(=O)c1cccc(OC)c1OC`, the PGE2 EC50 with compound is 430 pM.

For the compound `CCOC(=O)c1[nH]c2ccc(OC)cc2c1NS(=O)(=O)c1ccc(Cl)s1`, the PGE2 EC50 with compound was 390 pM.

For the compound `CCOC(=O)c1cc2sc(C)cc2n1C(C)C(=O)OCC` (stereo unspecified), the PGE2 EC50 with compound is 350 pM.

`CCOC(=O)c1c(NC(=O)c2ccncc2)sc(C)c1C`: the PGE2 EC50 with compound is 450 pM.

Consider `Cc1ccccc1Cn1c(-c2cncs2)nc2ccccc21`, for which the PGE2 EC50 with compound is 550 pM.

In the case of `c1ccc(CCc2ccccc2-c2nc(-c3cccnc3)no2)cc1`, the PGE2 EC50 with compound is 180 pM.

For the compound `CCOC(=O)c1c(NC(=O)CSc2nnc(N)s2)sc(C)c1-c1ccc(C)cc1`, the PGE2 EC50 with compound was 350 pM.

With `Cc1cccc(N=N/C(=C\O)C(=O)c2ccc(Br)cc2)c1`, the PGE2 EC50 with compound was 180 pM.

Regarding `Cc1cc(C)c(S(=O)(=O)O)c(C)n1`, the PGE2 EC50 with compound was 610 pM.

With `COC(=O)c1[nH]c2ccccc2c1NS(=O)(=O)c1ccc(F)c(C)c1`, the PGE2 EC50 with compound was 410 pM.

Take `Cn1c(=O)[nH]c(=O)c2c1nc(CN1CCN(c3ccccc3F)CC1)n2CCCc1ccccc1`: the PGE2 EC50 with compound was 470 pM.

For `S=c1[nH]nc(-c2ccc(Br)o2)n1Cc1ccccc1`, the PGE2 EC50 with compound is 800 pM.

`Cc1ccc2c3c(cccc13)-c1ccccc1C2=O`: the PGE2 EC50 with compound was 360 pM.

Consider `Cn1c(=O)c(NCCc2ccccc2)c2c3c(cccc31)C(=O)c1ccccc1-2`, for which the PGE2 EC50 with compound is 580 pM.

Consider `NC(=O)CSc1nnc(-c2cccc(S(=O)(=O)N3CCOCC3)c2)n1C1CCCCCC1`, for which the PGE2 EC50 with compound was 630 pM.

`CCCSc1nc(N2CCCC2)c2c(c1C#N)CC(C)(C)OC2`: the PGE2 EC50 with compound was 260 pM.

With `Cc1noc(C)c1CSc1nc2sc3c(c2c(=O)n1C)CCCC3`, the PGE2 EC50 with compound is 890 pM.

Take `Cc1cc2ccc(C)c(C)c2nc1SCC#N`: the PGE2 EC50 with compound is 350 pM.

`C=CCn1c(CCc2cc(C(C)(C)C)c(O)c(C(C)(C)C)c2)n[nH]c1=S`: the PGE2 EC50 with compound was 580 pM.
